Bioassay records from PubChem.
Most compounds without a hit are left out; they make up all but 0.8% or so of the library.
TDP1 inh: TDP1 (human) enzyme inhibition; Q9NUW8; recombinant TDP1, AlphaScreen DNA substrate cleavage; Potency, µM (titrated, usually from 130 µM), most hits filed as inhibitors; 0.28% of 350,000 active; AID 485290; further: nearly all actives have a fitted effect of over 40% in size
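Here, a 5' biotin and 3' phosphotyrosine-FITC DNA oligonucleotide reports Tdp1 activity: intact substrate bridges AlphaScreen beads, while cleavage leaves a 3' phosphate and drops signal. All incubations at room temperature.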
Tb PFK inh: T. brucei PFK enzyme inhibition; T. brucei PFK, ADP-Glo luminescence; Potency, µM (series often up to 57.5 µM), hits mostly inhibitors; AID 485367; 0.17% of 330,000 active; further: nearly all actives have a fitted effect of over 60% in size
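Compounds were pin-transferred as a titration series up to 57 uM into substrate buffer (0.5 mM F6P, 0.1 mM ATP, pH 8.0), then 1.25 nM PFK was added and reactions ran 45 min before ADP-Glo detection.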
FEN1 inhibitor: inhibitors of human flap endonuclease 1. P39748. Recombinant FEN1 flap cleavage, fluorescence, 15 min. Potency, µM (titrated, usually from 114 µM), hits mostly inhibitors. 0.35% of 390,000 active; further: nearly all actives have a fitted effect of over 65% in size
Target sequence (P39748 whole entry, looked up): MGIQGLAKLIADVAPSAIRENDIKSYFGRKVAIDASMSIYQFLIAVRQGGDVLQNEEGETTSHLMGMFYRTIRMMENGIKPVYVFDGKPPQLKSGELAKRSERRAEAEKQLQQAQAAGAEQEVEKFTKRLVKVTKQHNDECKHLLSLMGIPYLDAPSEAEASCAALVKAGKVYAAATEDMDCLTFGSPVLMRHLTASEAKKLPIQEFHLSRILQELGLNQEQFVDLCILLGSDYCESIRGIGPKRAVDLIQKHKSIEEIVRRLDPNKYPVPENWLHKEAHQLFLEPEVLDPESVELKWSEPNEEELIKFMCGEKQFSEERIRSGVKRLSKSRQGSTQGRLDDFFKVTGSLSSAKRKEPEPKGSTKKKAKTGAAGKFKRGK
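Concentration–response screening of FEN1 (10 nM): 15 min compound preincubation at room temperature, reaction started with 50 nM substrate and read at 0 and 15 min. Corrected, normalized data were fitted by a four-parameter Hill equation.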
PGK inhibitor: T. brucei PGK inhibition; AID 602233; PGK/GAPDH coupled, Kinase-Glo luminescence, 60 min; P07378; 0.043% of 380,000 active; Potency, µM (top dose mostly 57.5 µM), most hits filed as inhibitors; further: nearly all actives have a fitted effect of over 60% in size
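Luminescent ATP detection (Kinase-Glo Plus) follows a 60-minute room-temperature incubation, with wells lacking PGK as controls. Buffer: 100 mM TEA (pH 7.6), 5 mM MgCl2, 0.01% Tween-20. Coupling enzyme GAPDH (100 nM final) supplies unstable 1,3-BPG in-well.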
APEX1 inh: blocks human APE1 abasic DNA cleavage | 0.35% of 350,000 active | Potency, µM (top dose mostly 65.8 µM), usual class: inhibitors | recombinant APE1, TAMRA/BHQ-2 abasic DNA cleavage fluorescence | P27695; further: nearly all actives have a fitted effect of over 55% in size
Target sequence (P27695 whole entry, looked up): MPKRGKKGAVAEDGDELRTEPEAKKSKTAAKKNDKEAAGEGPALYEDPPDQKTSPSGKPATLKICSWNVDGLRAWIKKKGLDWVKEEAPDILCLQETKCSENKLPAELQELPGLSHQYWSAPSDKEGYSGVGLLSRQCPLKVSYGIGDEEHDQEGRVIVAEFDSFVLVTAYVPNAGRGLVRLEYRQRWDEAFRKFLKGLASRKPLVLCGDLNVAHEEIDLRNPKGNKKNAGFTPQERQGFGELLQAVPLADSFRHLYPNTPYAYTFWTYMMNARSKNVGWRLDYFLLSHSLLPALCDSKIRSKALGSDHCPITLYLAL
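Substrate: short duplex with […] THF abasic site, 5'-TAMRA and 3'-BHQ-2, 50 nM final. APE1 at 0.75 nM, preincubated 15 min RT with compound. Fluorescence increase from first to third read measured activity.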
PI4K2A block: inhibitors of human PI4K2A; activity change, negative = inhibition, % at 76.9 µM; purified PI4K2A, ADP-Glo luminescence, 1 h; stronger effect = lower value; Q9BTU6; 0.13% of 420,000 active; in the data active means activity change below about -50%; inconclusive means mostly about -30% to -49%
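In this quantitative HTS, ADP production by PI4K2A was quantified luminescently after 1 h at ambient temperature; 100 microM adenosine served as plate-quality control.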
Numbers stand for hits; . = inactive; ? = inconclusive; / = not tested or not shown; [ ] = another dose, or the depositor's remark. Unless noted, the call rests on the fitted dose curve; in most records, active means well fitted curve in the direction sought with a large enough effect; inconclusive means small, poorly fitted or top-dose-only effect, or another doubt; inactive means no such curve, though single readings can be large; an effect the other way counts as inactive or inconclusive.

SMILES	TDP1 inh	Tb PFK inh	FEN1 inhibitor	PGK inhibitor	APEX1 inh	PI4K2A block
CCN(CC)C(=O)Nc1ccc(OCC(O)CNC(C)(C)C)c(C(C)=O)c1 (configuration not stated)	/	/	/	/	/	.
CCOc1ccc(C2C(C(=O)Nc3ccccc3)=C(C)N=c3s/c(=C/c4cccc(OCC(=O)O)c4)c(=O)n32)cc1 (configuration not stated)	.	.	.	.	.	.
CCOc1cc(/C=C2\SC(=S)N(NS(=O)(=O)c3ccc(C)cc3)C2=O)ccc1O	/	/	.	.	/	.
O=[N+]([O-])c1cc(CN2CCCC2)c2cccnc2c1O	3.5µM	.	40µM	.	3.5µM	.
COc1ccc(C2c3c(nc(Cc4ccccc4)[nH]c3=O)Oc3ccc4ccccc4c32)cc1OC (configuration not stated)	.	/	/	/	/	/
Cc1csc2nc3cc(C(N)=O)ccc3c(=O)n12	.	.	.	.	.	.
COc1ccc(C(CCN2CCCCC2)c2c(OC)cc(OC)c3c(-c4ccccc4)cc(=O)oc23)cc1 (configuration not stated)	.	.	.	.	.	.
CC(=O)Oc1ccc2c(=O)c(Oc3ccccc3)coc2c1OC(C)=O	/	.	?	.	2.2µM	.
COc1cccc(OCC(O)CN2CCC(CN3C(=O)c4cccc5cccc(c45)C3=O)CC2)c1 (configuration not stated)	.	.	28µM	.	?	.
O=[N+]([O-])c1cc(/C=N/n2c(-c3cccnc3)n[nH]c2=S)ccc1Cl	.	.	56.2µM	.	.	.
Cc1ccc(S(=O)(=O)Nc2cc(C(=O)O)ccc2N2CCCCC2)cc1	.	.	.	.	.	.
CN1C(C(=O)NCC2CC2)CC2Cn3c(nc4cc5ccccc5cc43)C21 (configuration not stated)	/	?	.	.	4µM	.
CC1(C)CC(=O)N(CC(=O)N2CCN(c3cccc(Cl)c3Cl)CC2)c2ccccc2S1(=O)=O	/	/	/	/	/	.
COc1cc2c(NC3CCN(C(C)C)CC3)nc(N3CCCN(C)CC3)nc2cc1OCCCN(C)C	/	/	31.6µM	/	/	/
COc1ccc(CNC(=O)O[C@H]2CC[C@@]34CCCN3C(=O)CCC[C@H]4[C@H]2C)cc1OC	/	/	/	/	/	.
O=C(O)c1ccc(CSc2n[nH]c(-c3ccco3)n2)cc1	/	.	?	.	40µM	.
O=C(CCCOc1ccc(Cl)cc1Cl)Nc1ccncc1	.	.	.	.	28.2µM	.
O=[N+]([O-])c1ccc(/C=N/Nc2ncc(Br)cn2)cc1	50µM	.	.	.	.	.
COc1ccc(-n2nc(C(=O)N3CCC(N4CCCCC4)CC3)c3c4ccccc4n(C)c3c2=O)cc1	.	.	89µM	.	.	.
Cc1ccc(NC(=S)c2nc3ccccc3s2)cc1	.	.	.	.	.	-82
COc1ccccc1N=c1oc2cc(O)ccc2cc1C(N)=O	.	.	.	.	.	-52
CN[C@H](CC(C)C)C(=O)N[C@H]1C(=O)N[C@@H](CC(N)=O)C(=O)N[C@H]2C(=O)N[C@H]3C(=O)N[C@H](C(=O)N[C@@H](C(=O)O)c4cc(O)cc(O)c4-c4cc3ccc4O)[C@H](O)c3ccc(c(Cl)c3)Oc3cc2cc(c3O[C@@H]2O[C@H](CO)[C@@H](O)[C@H](O)[C@H]2O[C@H]2C[C@](C)(N)C(O)[C@H](C)O2)Oc2ccc(cc2Cl)[C@H]1O (some centres not stated)	/	/	/	/	.	/
CCCC(=O)O[C@]1(C(=O)COC(=O)CC)CC[C@H]2[C@@H]3CCC4=CC(=O)CC[C@]4(C)[C@H]3[C@@H](O)C[C@@]21C	/	/	/	/	/	.
O=C(COc1ccccc1)Nc1ccc2nc(SCC(=O)N3CCCC3)sc2c1	.	/	.	.	/	.
Cc1ccc(NS(=O)(=O)c2cccc(C(=O)O)c2)cc1C	.	/	/	/	/	/
SMILES	TDP1 inh	Tb PFK inh	FEN1 inhibitor	PGK inhibitor	APEX1 inh	PI4K2A block
c1coc(-c2nc(-c3ccco3)c(-c3ccco3)nc2-c2ccco2)c1	3.16µM	?	35.5µM	?	1.41µM	?
Nc1ccc(-c2cnc[nH]2)cc1[N+](=O)[O-]	.	.	.	.	.	-51
CCCCn1c(C)cc2c(c1=O)C1O[C@](c3ccsc3)(Cc3cc(OC)c(OC)cc31)O2	/	.[11.5 µM]	/	/	3.9µM	/
O=C(Nc1c(-c2ccccc2)[nH][nH]c1=O)c1ccc(-c2ccccc2)cc1	/	/	/	/	/	.
Cc1ccc(NC(=O)COC(=O)/C=C/c2ccc(Br)o2)cc1S(=O)(=O)N(C)C	.	.	.	.	?	.
Cc1cccn2c(=O)c3cc(C(=O)NCc4ccco4)c(=N)n(C4CCCCC4)c3nc12	/	.	.	.	17µM	.
CCOC(=O)c1c(NC(C)=O)sc2c(OCC(O)CNC(C)(C)C)c(Br)ccc12 (configuration not stated)	.	.	22.4µM	/	?	.
O=C(Cc1cccs1)N[C@@H]1C(=O)N2C(C(=O)[O-])=C(C[n+]3ccccc3)CS[C@H]12	/	/	/	/	28µM	/
COc1ccccc1NC(=O)Nc1ccnn1C1CCN(C(=O)c2cscn2)CC1	.	.	44.7µM	.	.	.
Cc1ccc(NS(=O)(=O)c2cc3c(cc2-c2ccccc2)NC(=O)CO3)cc1C	.	/	/	/	/	/
CSc1ccccc1NC(=O)c1noc2c1CCC2	16µM	17µM	?	?	35µM	.
CSc1ccc(/C=C/C(=O)Nc2ccccc2)cc1	.	.	.	?	.	-51.8
COc1ccc2nc3cccc(OC)c3nc2c1	.	?	?	.	?	.
O=C1CCCN2N=C(SCC(=O)Nc3nccs3)SC2=N1	45µM	.	.	.	.	.
Oc1cccc(-c2nc3ccccc3s2)c1	.	.	.	.	.	?
CCN(CC)CCCNC(=O)c1cc2c(-c3ccc(Cl)cc3)nn(C)c2s1	.	.	45µM	.	?	.
Cc1ccc(C(=O)c2c(C)oc3c2C(=O)C(=O)c2ccccc2-3)cc1	.	.	.	.	.	-63.4
COc1cc2nc(N3CCCN(C)CC3)nc(Nc3ccncc3)c2cc1OC	/	/	14µM	/	/	/
CCN(CC)CCOC(=O)c1ccc(NC(=O)CCCN2C(=O)S/C(=C/c3ccc(OC)cc3)C2=S)cc1	.	.	?	.	34µM	.
CN1CCC(NC(=O)c2cnn3c2NC(=C2CC2)C=C3C(F)F)CC1	/	/	/	/	.	/
Cc1ccccc1NC(=O)CN1C(=O)S/C(=C\c2ccc(-c3cc(C(=O)O)ccc3C)o2)C1=O	/	.	?	?	?	.
Cc1cc(C=O)c(C)n1-c1cc(C(=O)O)cc(C(=O)O)c1	.	?	?	10µM	.	.
COc1cc2c(cc1OC)C(=O)CC2	/	/	/	/	/	.
COc1ccc(S(=O)(=O)N2c3ccc(Cl)cc3[C@@](O)(c3ccccc3Cl)[C@H]2C(=O)N2CCC[C@@H]2C(N)=O)cc1OC	/	/	/	/	/	.
O=C(O)c1ccc(Cl)c2c1C1C=CCC1C(c1ccccn1)N2 (configuration not stated)	?	?	/	/	25µM	/
CC(C)(C)n1ncc2c(=O)n(Cc3c(Cl)ccc(Cl)c3Cl)cnc21	/	/	.	/	.	/
CC1(C)CC(=O)C(C(C2=C(O)CC(C)(C)CC2=O)c2ccc(O)c([N+](=O)[O-])c2)=C(O)C1	.	.	79µM	.	.	.
NC(=O)c1ccc(NC(=O)COC(=O)/C=C/c2ccc(Br)o2)cc1	5.62µM	?	.	?	.	.
COc1cccc2cc(C(=O)N3CC(C)OC(C)C3)c(=O)oc12 (configuration not stated)	/	.	.	.	.	.
